This is an account of results in PubChem BioAssay (EPA / NIEHS).

The target in experiment [1] is T1, Estrogen receptor (Homo sapiens) + Estrogen receptor beta (Homo sapiens) (UniProt P03372+Q92731). The experiment can be described thus: OT_ER_ERaERb_0480: Odyssey Thera (OT) 8-hour HEK293T Protein-Complementation Assay for Estrogen Receptor-alpha/-beta Heterodimer (AID 2283352). The essentials:
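Compound added to HEK293T cells carrying split-reporter-tagged ER-alpha and ER-beta LBDs, incubated 8 hours, then imaged by laser scanning cytometer. Signal rise in nucleus, or nucleus and cytoplasm, over vehicle was fitted in the positive direction.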

For experiment [2], the target named is T1, Estrogen receptor (Homo sapiens) + Estrogen receptor beta (Homo sapiens). In words: OT_ER_ERaERb_1440: Odyssey Thera (OT) 24-hour HEK293T Protein-Complementation Assay for Estrogen Receptor-alpha/-beta Homodimer (AID 2283356).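 Note: heteromer of ER alpha and ER beta binding domains; hits raise reporter fluorescence and both agonists and antagonists give an increase.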 The essentials:
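Stable HEK293T PCA line, ERα LBD 310-547 + ERβ LBD 263-489 fused to reporter fragments; 24 h treatment; fluorescence read by laser scanning cytometry; positive fitting direction relative to DMSO.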

For experiment [3], the target named is Estrogen receptor beta (Homo sapiens) (UniProt Q92731). In words: OT_ER_ERbERb_0480: Odyssey Thera (OT) 8-hour HEK293T Protein-Complementation Assay for Estrogen Receptor-beta/-beta Homodimer (AID 2283357).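 Note: active means signal gain over DMSO baseline.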 Put shortly:
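Fluorescence gain from complemented reporter fragments on ER-beta LBD homodimer in HEK293T was quantified against DMSO controls after 8 h treatment, fixation in 4% formaldehyde and Draq5 staining.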

For experiment [4], the target named is Nuclear receptor subfamily 1 group I member 2 (Homo sapiens) (UniProt O75469). The experiment can be described thus: NVS_NR_hPXR: NovaScreen (NVS) Nuclear Receptor Binding Assay for human Pregnane X Receptor (PXR) (AID 2283365).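 Note: a drop in FRET signal versus DMSO baseline means the compound binds.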 Put shortly: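 Human PXR protein, cell-free; compound added, incubated 2 h, TR-FRET read. Signal decrease vs DMSO = binding. Screened 25 uM duplicate, actives re-run as dilution series.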

Experiment [5] concerns the target Retinoic acid receptor alpha (Homo sapiens) (UniProt P10276). In words: NVS_NR_hRARa_Agonist: NovaScreen (NVS) Nuclear Receptor Binding Assay for human Retinoic Acid Alpha Receptor Agonism (RAR) (AID 2283361). Put shortly:
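Compounds screened at 25 uM, duplicate, then in concentration series if active. Detection: TR-FRET gain of signal versus DMSO after 2 h with cell-free extracted RARα.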

The target of experiment [6] is Peroxisome proliferator-activated receptor gamma (Homo sapiens) (UniProt P37231). In words: NVS_NR_hPPARg: NovaScreen (NVS) Nuclear Receptor Binding Assay for human Peroxisome Proliferator-activated Receptor gamma (PPARg) (AID 2283370). Put shortly: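 Chemicals were tested first in duplicate at 25 uM, then in concentration series if active. Binding to cell-free PPARg protein was measured by fluorescence polarization after 2 h, with loss of signal scored against DMSO.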

Experiment [7] has as its target human Peroxisome Proliferator-activated Receptor alpha (PPARa), PPARA (gene 5465) (UniProt Q07869). The experiment can be described thus: NVS_NR_hPPARa: NovaScreen (NVS) Nuclear Receptor Binding Assay for human Peroxisome Proliferator-activated Receptor alpha (PPARa) (AID 2283359).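 Note: activity means loss of TR-FRET signal versus DMSO baseline.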 Put shortly:
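One-hour incubation, cell-free extracted protein, TR-FRET binding readout; signal loss vs DMSO scored. Screen: 25 uM duplicates, confirmatory dose series for actives.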

In experiment [8] the target is human Dopamine Transporter (DAT), SLC6A3 (gene 6531) (UniProt Q01959). In words: NVS_TR_hDAT: NovaScreen (NVS) Transporter Assay for human Dopamine Transporter (DAT) (AID 2283374).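 Note: activity means loss of bound radioligand signal relative to DMSO.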 Put shortly:
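Extracted human SLC6A3 protein incubated 1 h with radioligand and test chemical; bound fraction separated on filters and counted. Single 25 uM duplicate screen preceded concentration-response follow-up; positive and negative controls on every plate.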

Experiment [9] has as its target human Norepinephrine Transporter (NET), SLC6A2 (gene 6530) (UniProt P23975). In words: NVS_TR_hNET: NovaScreen (NVS) Transporter Assay for human Norepinephrine Transporter (NET) (AID 2283377).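 Note: cell-free membrane protein extracted from CHO cells expressing human NET; displacement of radioligand from human NET seen as loss of scintillation signal.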 The essentials: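 In this cell-free binding screen, chemicals at 25 uM (duplicate) compete with a radioligand for CHO-derived human NET over 1 hour, with filter-based radiodetection.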

For experiment [10], the target named is Retinoic acid receptor alpha (Homo sapiens) (UniProt P10276). In words: NVS_NR_hRAR_Antagonist: NovaScreen (NVS) Nuclear Receptor Binding Assay for human Retinoic Acid Alpha Receptor Antagonism (RAR) (AID 2283358). Put shortly:
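Chemicals were first tested in duplicate at 25 uM, then actives in concentration series, in a cell-free TR-FRET antagonist binding format. Measurements were taken 2 hours after dosing and loss of signal was evaluated against DMSO controls.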

Experiment [11] has as its target Glucocorticoid receptor (Homo sapiens) (UniProt P04150). In words: NVS_NR_hGR: NovaScreen (NVS) Nuclear Receptor Binding Assay for human Glucocorticoid Receptor (GR) (AID 2283363).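 For AC50: activity is loss of specific radioligand binding signal relative to DMSO.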 The essentials:
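Single-readout cell-free binding: radioligand plus extracted receptor, 16-hour dosing, filter radiodetection; 25 uM duplicate primary, concentration series secondary.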

In experiment [12] the target is human Thyroid Receptor Alpha (TRa), THRA (gene 7067) (UniProt P10827). In words: NVS_NR_hTRa_Antagonist: NovaScreen (NVS) Nuclear Receptor Binding Assay for human Thyroid Receptor Alpha Antagonism (TRa) (AID 2283362). Put shortly: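 Extracted protein, cell-free; 1 h incubation after dosing; AlphaLISA chemiluminescence binding readout. DMSO = baseline/neg ctrl; signal loss = activity. Primary: duplicate, 25 uM; secondary: conc. series on actives.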

The target of experiment [13] is Androgen Receptor/SRC-1 Co-activator, AR (gene 367) (UniProt P10275). The experiment can be described thus: OT_AR_ARSRC1_0960: Odyssey Thera (OT) 16-hour HEK293T Protein-Complementation Assay for Androgen Receptor/SRC-1 Co-activator (AID 2283353).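 Note: actives raise the signal above DMSO so potency reflects increased AR and SRC-1 complex.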 The essentials: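 Sixteen-hour cell assay: Venus halves fused to AR and SRC-1 in HEK293T report binding. Images at 488/635 nm give an N/C ratio in the 488 nm channel over ≥400 cells, analysed as signal increase over DMSO.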

Experiment [14] has the same target. In words: OT_AR_ARSRC1_0480: Odyssey Thera (OT) 8-hour HEK293T Protein-Complementation Assay for Androgen Receptor/SRC-1 Co-activator (AID 2283354).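 Note: hits raise the complementation signal above DMSO so AC50 marks enhancers.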 Put shortly:
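After 8 h dosing, stably expressing HEK293T cells with split-Venus AR/SRC-1 fusions were imaged (488, 635nm). The 488nm N/C ratio per image gave the endpoint, analysed in the positive direction against DMSO.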

In experiment [15] the target is rat Androgen Receptor (AR), Ar (gene 24208) (UniProt P15207). The experiment can be described thus: NVS_NR_rAR: NovaScreen (NVS) Nuclear Receptor Binding Assay for rat Androgen Receptor (AR) (AID 2283366). Put shortly:
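Actives from a duplicate single-concentration (25 uM) primary run went on to concentration series. Displacement of radioligand was counted by filtration and scintillation, 18 h post-dose, using prostate extracts from testosterone-pretreated rats, with DMSO as baseline.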

Results filed as inconclusive are left out. A structure can be active in one record and inactive in another. Activity calls are given as the source filed them. Rule for the calls: active = hit-call score of the fitted dose curve at least 0.9, where 1 is the maximum; inconclusive = response in the unintended direction; inactive = score below 0.9.

Chain of Glucocorticoid receptor (Homo sapiens) (P04150 whole entry, looked up): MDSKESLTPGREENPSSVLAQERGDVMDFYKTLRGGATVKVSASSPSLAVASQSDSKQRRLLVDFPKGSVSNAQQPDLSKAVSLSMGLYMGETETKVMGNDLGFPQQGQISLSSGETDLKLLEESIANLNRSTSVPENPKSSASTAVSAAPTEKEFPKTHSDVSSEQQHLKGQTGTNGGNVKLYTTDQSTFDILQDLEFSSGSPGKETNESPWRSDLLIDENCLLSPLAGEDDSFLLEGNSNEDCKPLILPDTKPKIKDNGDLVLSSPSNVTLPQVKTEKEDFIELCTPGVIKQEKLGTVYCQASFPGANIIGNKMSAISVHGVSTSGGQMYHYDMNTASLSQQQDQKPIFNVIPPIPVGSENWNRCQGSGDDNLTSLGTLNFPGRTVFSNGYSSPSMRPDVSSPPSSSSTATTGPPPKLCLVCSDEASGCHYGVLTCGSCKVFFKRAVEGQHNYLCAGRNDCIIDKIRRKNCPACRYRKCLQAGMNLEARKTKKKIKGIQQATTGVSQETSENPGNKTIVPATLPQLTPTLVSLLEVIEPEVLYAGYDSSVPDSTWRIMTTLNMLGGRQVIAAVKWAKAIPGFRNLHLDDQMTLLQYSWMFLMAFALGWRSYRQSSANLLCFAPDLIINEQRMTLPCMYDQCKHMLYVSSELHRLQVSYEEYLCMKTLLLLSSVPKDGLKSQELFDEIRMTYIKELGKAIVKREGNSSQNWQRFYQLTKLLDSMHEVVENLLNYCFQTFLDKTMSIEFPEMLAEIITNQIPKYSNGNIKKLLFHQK
Chain of Estrogen receptor beta (Homo sapiens) (Q92731 whole entry, looked up, the tested form may be a part): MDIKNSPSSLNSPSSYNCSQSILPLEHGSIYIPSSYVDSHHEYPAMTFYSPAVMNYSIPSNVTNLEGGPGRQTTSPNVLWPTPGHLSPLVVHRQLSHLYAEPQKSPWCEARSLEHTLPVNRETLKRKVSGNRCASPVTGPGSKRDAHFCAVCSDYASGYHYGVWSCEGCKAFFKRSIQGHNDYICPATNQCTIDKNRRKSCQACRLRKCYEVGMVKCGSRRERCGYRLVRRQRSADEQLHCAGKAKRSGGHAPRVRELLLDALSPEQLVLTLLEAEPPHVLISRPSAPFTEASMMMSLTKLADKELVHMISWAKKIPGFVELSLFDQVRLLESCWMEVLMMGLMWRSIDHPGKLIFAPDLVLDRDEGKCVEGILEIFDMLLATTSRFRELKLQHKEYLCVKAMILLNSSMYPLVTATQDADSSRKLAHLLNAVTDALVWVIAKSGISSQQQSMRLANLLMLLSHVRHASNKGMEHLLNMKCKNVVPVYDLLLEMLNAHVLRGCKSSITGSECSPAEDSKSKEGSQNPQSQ
Chain of Peroxisome proliferator-activated receptor gamma (Homo sapiens) (P37231 whole entry, looked up): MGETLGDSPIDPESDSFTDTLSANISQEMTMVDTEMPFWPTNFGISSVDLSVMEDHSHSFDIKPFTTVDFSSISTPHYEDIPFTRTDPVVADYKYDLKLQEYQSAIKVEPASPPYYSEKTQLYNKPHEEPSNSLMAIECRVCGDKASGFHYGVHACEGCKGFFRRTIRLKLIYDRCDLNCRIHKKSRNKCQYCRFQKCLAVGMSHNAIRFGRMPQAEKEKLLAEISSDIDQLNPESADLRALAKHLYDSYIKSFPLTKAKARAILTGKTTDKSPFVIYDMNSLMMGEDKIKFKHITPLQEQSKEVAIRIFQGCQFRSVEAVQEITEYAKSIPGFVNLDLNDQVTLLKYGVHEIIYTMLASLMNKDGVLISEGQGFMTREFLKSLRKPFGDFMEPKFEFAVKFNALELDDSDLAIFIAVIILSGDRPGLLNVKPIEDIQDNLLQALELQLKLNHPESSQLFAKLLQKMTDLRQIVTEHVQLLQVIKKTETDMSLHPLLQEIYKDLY
Chain of Nuclear receptor subfamily 1 group I member 2 (Homo sapiens) (O75469 whole entry, looked up): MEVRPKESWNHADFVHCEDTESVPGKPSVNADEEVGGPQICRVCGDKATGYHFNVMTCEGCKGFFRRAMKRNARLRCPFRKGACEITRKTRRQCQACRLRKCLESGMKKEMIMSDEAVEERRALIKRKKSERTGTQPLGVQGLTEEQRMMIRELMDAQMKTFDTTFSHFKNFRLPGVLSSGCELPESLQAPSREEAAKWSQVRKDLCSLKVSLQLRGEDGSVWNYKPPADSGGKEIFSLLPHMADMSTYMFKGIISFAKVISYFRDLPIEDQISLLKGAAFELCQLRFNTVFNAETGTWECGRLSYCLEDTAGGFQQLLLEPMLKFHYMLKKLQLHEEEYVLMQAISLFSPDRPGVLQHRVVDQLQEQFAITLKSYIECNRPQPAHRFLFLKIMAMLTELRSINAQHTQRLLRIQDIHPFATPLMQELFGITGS
Chain of Retinoic acid receptor alpha (Homo sapiens) (P10276 whole entry, looked up): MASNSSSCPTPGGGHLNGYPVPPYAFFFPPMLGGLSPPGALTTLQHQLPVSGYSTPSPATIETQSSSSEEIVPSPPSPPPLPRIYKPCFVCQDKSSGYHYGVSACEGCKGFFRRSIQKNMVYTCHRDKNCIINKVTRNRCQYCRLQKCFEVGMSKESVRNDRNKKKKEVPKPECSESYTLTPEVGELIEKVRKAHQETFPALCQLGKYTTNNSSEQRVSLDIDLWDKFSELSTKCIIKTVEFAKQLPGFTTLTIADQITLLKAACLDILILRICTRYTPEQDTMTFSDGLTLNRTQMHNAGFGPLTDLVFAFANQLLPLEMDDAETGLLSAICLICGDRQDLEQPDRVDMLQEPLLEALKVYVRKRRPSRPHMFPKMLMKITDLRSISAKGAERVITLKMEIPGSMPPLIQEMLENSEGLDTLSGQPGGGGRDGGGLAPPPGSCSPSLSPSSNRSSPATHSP
Chain of Androgen Receptor/SRC-1 Co-activator, AR (gene 367) (P10275 whole entry, looked up, the tested form may be a part): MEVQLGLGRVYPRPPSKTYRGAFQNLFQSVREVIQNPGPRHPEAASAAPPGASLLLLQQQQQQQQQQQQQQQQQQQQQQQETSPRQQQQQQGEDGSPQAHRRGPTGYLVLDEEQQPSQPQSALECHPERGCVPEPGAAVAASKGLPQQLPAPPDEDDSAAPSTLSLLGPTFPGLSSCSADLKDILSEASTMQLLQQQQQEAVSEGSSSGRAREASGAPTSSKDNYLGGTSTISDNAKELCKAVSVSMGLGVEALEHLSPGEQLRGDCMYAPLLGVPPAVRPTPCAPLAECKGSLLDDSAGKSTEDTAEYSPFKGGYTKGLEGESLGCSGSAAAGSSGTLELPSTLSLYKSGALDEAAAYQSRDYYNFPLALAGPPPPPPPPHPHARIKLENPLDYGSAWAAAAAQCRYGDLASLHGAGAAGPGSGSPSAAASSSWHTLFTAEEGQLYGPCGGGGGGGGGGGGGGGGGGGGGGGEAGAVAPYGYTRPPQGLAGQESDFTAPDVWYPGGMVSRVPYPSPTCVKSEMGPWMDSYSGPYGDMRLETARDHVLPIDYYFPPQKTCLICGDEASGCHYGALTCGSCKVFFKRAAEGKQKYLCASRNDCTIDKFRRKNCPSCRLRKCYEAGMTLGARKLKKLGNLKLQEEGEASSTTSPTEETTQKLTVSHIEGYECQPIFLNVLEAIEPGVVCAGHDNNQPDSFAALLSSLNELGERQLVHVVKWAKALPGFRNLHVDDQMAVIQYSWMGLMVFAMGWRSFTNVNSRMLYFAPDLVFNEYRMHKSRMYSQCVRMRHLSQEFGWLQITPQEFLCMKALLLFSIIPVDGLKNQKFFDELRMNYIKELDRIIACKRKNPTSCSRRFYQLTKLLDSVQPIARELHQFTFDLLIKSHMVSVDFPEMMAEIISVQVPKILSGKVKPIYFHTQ
Chain of human Peroxisome Proliferator-activated Receptor alpha (PPARa), PPARA (gene 5465) (Q07869 whole entry, looked up): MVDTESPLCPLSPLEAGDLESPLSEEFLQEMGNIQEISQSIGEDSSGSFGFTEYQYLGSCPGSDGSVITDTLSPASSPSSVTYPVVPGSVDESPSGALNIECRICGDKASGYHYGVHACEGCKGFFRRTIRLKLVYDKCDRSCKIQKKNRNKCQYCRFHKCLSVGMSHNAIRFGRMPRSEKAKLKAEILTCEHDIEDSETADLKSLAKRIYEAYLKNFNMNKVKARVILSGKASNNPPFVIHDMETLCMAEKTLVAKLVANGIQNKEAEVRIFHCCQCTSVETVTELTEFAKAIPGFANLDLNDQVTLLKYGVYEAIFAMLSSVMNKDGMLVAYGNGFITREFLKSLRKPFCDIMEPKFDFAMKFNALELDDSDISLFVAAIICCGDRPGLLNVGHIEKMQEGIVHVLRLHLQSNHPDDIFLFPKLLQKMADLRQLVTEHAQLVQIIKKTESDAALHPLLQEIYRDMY
T1 sequence (P03372 whole entry, looked up): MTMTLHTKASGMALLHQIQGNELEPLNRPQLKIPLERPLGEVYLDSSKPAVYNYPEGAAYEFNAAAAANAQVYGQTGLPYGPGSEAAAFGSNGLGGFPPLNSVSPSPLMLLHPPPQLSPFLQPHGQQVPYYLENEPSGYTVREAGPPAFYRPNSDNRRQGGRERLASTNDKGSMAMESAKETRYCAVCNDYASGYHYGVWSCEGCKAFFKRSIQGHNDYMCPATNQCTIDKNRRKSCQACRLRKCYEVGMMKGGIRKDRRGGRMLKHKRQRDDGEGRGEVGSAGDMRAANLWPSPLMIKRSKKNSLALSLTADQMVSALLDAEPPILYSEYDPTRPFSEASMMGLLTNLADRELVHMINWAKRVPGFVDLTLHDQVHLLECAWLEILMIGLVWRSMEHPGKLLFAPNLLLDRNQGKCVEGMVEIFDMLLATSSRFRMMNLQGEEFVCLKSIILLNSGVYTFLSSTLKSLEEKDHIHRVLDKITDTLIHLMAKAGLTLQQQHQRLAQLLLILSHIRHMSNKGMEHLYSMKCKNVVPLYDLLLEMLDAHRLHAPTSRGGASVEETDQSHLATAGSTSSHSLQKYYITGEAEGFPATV
T1 sequence (Q92731 whole entry, looked up): as the sequence (Q92731 whole entry, looked up, the tested form may be a part) above

For `COC(=O)c1c(C)cc(O)c(C)c1O`, the results for the AC50 in [1], in experiment [2] and in [3] were 50.4 µM (active), 61.8 µM (active) and 55.5 µM (active), respectively. In addition, the result in [4] was inactive.

As for `CN(C)c1ccc(C(=N)c2ccc(N(C)C)cc2)cc1`, the outcome in experiment [1] and in experiment [3] was inactive. The results for the AC50 in experiment [2] and in experiment [5] were 18.4 µM (active) and 14.1 µM (active), respectively.

In the case of `CCOC(=O)Cc1cccc2ccccc12`, in experiment [1], the AC50 is 61.7 µM (active). For the same molecule, the outcome in experiment [2] and in experiment [3] was inactive.

For `CC(=O)[C@H]1[C@H](C#N)C[C@H]2[C@@H]3CC=C4C[C@@H](O)CC[C@]4(C)[C@H]3CC[C@@]21C`, the result in experiment [1], in [2] and in experiment [3] was inactive.

On to `C=C1C2CCC(C2)C1(C)C` (stereo not drawn), for which the outcome in [1] and in experiment [2] was inactive.

For the molecule `Cc1cc(C)c(C(=O)O)c(C)c1`, the outcome in experiment [1], in [2] and in experiment [3] was inactive.

As to `Cc1ccc(C(C)c2ccc(C)c(C)c2)cc1C`, the values for the AC50 in [1], in experiment [2] and in [3] were 58 µM (active), 83.6 µM (active) and 68.1 µM (active), respectively.

On to `CC1=NN(c2cc(S(=O)(=O)O)ccc2Cl)C(=O)C1N=Nc1ccccc1` (stereo not drawn), for which the outcome in experiment [1], in experiment [2], in [3] and in [6] was inactive.

Take `CCCCC/C=C\C/C=C\CCCCCCCC(=O)OC`: the outcome in experiment [1], in [2], in experiment [3], in [7], in experiment [4] and in [6] was inactive. Also, in experiment [8], the molecule was called inactive. Further, the AC50 in [6] was 8.81 µM (active); in experiment [9], 25 µM (active).

Consider `O=C(c1ccccc1)C1CCC1`, for which the result in experiment [1], in experiment [2] and in [3] was inactive.

Consider `CCCCCCCCCCCCCOP(=O)(O)O`, for which the outcome in experiment [1], in experiment [2], in [3], in [10], in experiment [7] and in experiment [4] was inactive. The molecule was called inactive in [6]. Further, in [11], the concentration at half-maximal activity (AC50) is 10.4 µM (active).

In the case of `O=C(O)CCCC[C@@H]1SC[C@@H]2NC(=O)N[C@@H]21`, the result in experiment [1], in experiment [2] and in experiment [3] was inactive.

In the case of `CC=C1CC2C=CC1C2` (stereo not drawn), the outcome in experiment [1], in [2] and in experiment [3] was inactive.

Take `O=S1(=O)OC(c2ccc(O)cc2)(c2ccc(O)cc2)c2ccccc21`: the outcome in experiment [1], in [2], in experiment [3], in experiment [4] and in [6] was inactive. In experiment [12], the AC50 is 11 µM (active).

In the case of `Oc1ccc(Cl)cc1Cc1cc(Cl)ccc1O`, the AC50 is 11.9 µM (active) in experiment [1]; 29.6 µM (active) in experiment [13]; 55.5 µM (active) in [14]; 11.9 µM (active) in [2]; 11.9 µM (active) in experiment [3]; 14 µM (active) in experiment [7]. The concentration at half-maximal activity (AC50) in experiment [11] was 2.65 µM (active); in experiment [4] it was 16.8 µM (active); in experiment [15] it was 1.42 µM (active); in experiment [6] it was 25 µM (active). Moreover, the molecule was called inactive in experiment [10].

In the case of `CCCc1ccc(OC)cc1`, the result in [1], in [13], in [14], in [2] and in experiment [3] was inactive.

On to `CNC(=S)NN`, for which the result in experiment [1] and in [2] was inactive.

For the molecule `CO[Si](OC)(OC)c1ccccc1`, the outcome in experiment [1] and in experiment [2] was inactive.

For the molecule `CC(C)=CCC[C@H](C)CCO`, the outcome in experiment [1], in [13], in experiment [14], in experiment [2] and in experiment [3] was inactive.

For `O=C1CCCC1`, the result in experiment [1], in experiment [2], in [3] and in experiment [11] was inactive.

For `Cn1c([N+](=O)[O-])cnc1COC(N)=O`, the result in experiment [1], in experiment [2] and in experiment [3] was inactive.

As to `CC(C)c1ccc2cc(C(C)C)ccc2c1`, the outcome in [1], in [13], in experiment [14], in experiment [2] and in experiment [3] was inactive.

Turning to `OC1CCCC1`, the outcome in experiment [1] and in [2] was inactive.

As to `O=S(=O)(O)c1ccccc1C=Cc1ccc(-c2ccc(C=Cc3ccccc3S(=O)(=O)O)cc2)cc1`, the result in [1], in [2] and in experiment [6] was inactive. Further, the concentration at half-maximal activity (AC50) in [3] is 65.5 µM (active); in experiment [5], 12.1 µM (active); in experiment [11], 3.61 µM (active).

On to `CC(C)(C)c1ccc(-c2ccc(C(C)(C)C)cc2)cc1`, for which the outcome in experiment [1], in [14], in experiment [2] and in experiment [3] was inactive. Besides, in experiment [13], the AC50 was 77.8 µM (active).

`O=C(C=Cc1ccccc1)OCc1ccccc1`: the result in [1], in experiment [2] and in experiment [3] was inactive.

With `CC/C=C\C/C=C\C/C=C\CCCCCCCC(=O)O`, the outcome in experiment [1], in [2], in [3], in experiment [7] and in [12] was inactive. Also, the AC50 is 3.05 µM (active) in experiment [4] and 0.00769 µM (active) in experiment [6].

By AC50 is commonly meant the concentration at which the activity in the assay is half-maximal.
